Compound activity as filed in PubChem BioAssay.
Pf Dd2 inh = P. falciparum Dd2 growth inhibition. AID 1159554. actives 2.3% (n = 94,000). SYBR Green, 72 h; hits give low values. activity change, % at 10 µM; in the data active = activity change below about -80%; inconclusive = no clear call, values can overlap the other calls
C diff growth = C. difficile growth inhibition. Clostridium difficile clinical isolate growth, OD600, 24 h; hits give low values. growth activity, negative = inhibition, % at 16 µg/mL (by protocol). actives 0.25% (n = 86,000). AID 1259249;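 active = mean growth activity at or below -80% and every replicate also at or below -80%; inconclusive = mean at or below -80% but some replicate above -80%; inactive = mean growth activity above -80%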;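 note: 0% = DMSO wells and -100% = levofloxacin 16 µg/mL wells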
The depositor's hits bear a star; u = inconclusive; x = not tested or not shown; ! = not active in a repeat. In the library only some 2.4% were active in any assay of this set; here they are far more common.

SMILES | Pf Dd2 inh | C diff growth
C[C@H]1CCCCO[C@@H](CN(C)Cc2ccc3c(c2)OCO3)[C@@H](C)CN([C@@H](C)CO)C(=O)c2cc(NC(=O)Nc3ccccc3)ccc2O1 | -82* | 12
COc1ccc(CN(C)C[C@@H]2OCCCC[C@H](C)Oc3ccc(NC(=O)Nc4ccc(OC)cc4)cc3C(=O)N([C@@H](C)CO)C[C@@H]2C)cc1 | -81* | x
CN(C)c1ccc2c(c1)[C@@H]1C[C@H](CC(=O)NCc3ccc(Oc4ccccc4)cc3)O[C@@H](CO)[C@@H]1O2 | -75 | -7
C[C@@H]1CN([C@@H](C)CO)C(=O)c2cccc(NC(=O)Nc3ccc(F)cc3)c2O[C@H]1CN(C)Cc1ccc(C(=O)Nc2ccccc2N)cc1 | -82* | 7
CCCN(C)C[C@@H]1OCCCC[C@H](C)Oc2ccc(NC(=O)Nc3ccc4c(c3)OCO4)cc2C(=O)N([C@H](C)CO)C[C@@H]1C | -88* | 12
COc1ccc2c3c([nH]c2c1)[C@H](CO)N(C(=O)NC(C)C)CC31CN(C(=O)NC2CCCC2)C1 | -9 | -9
C[C@@H]1CN([C@H](C)CO)C(=O)c2cc(NC(=O)Nc3ccc(C(F)(F)F)cc3)ccc2O[C@@H](C)CCCCO[C@@H]1CN(C)C(=O)CCCN(C)C | 24 | 15
COc1cccc(C#Cc2ccc([C@@H]3[C@@H](CO)N4C(=O)CN(C(=O)Cc5ccccc5)C[C@H]34)cc2)c1 | -4 | -1
COc1ccccc1NC(=O)N(C)C[C@@H]1OCc2ccccc2-c2ccccc2C(=O)N([C@@H](C)CO)C[C@H]1C | -86* | -4
C[C@@H]1CN([C@H](C)CO)C(=O)c2cc(NS(=O)(=O)c3cccs3)ccc2O[C@H]1CN(C)Cc1ccc(C(=O)Nc2ccccc2N)cc1 | -46 | x
Cc1ccc(S(=O)(=O)N(C)C[C@@H]2OCCCC[C@@H](C)Oc3ccc(NC(=O)NC4CCCCC4)cc3C(=O)N([C@H](C)CO)C[C@@H]2C)cc1 | -77 | 10
C[C@@H]1CCCCO[C@H](CN(C)C(=O)CCC(F)(F)F)[C@@H](C)CN([C@H](C)CO)C(=O)c2cc(NC(=O)Nc3ccc4c(c3)OCO4)ccc2O1 | -83* | 0
COc1ccc2c3c(n(C)c2c1)[C@H](CO)N(C(=O)c1ccc(F)cc1)CC31CCN(C)CC1 | 18 | -3
CO[C@H]1CN(C)C(=O)c2cc(NC(=O)c3ccc(-c4ccccc4)cc3)ccc2OC[C@H](C)NC[C@H]1C | -92* | x
O=C(CC1CC1)N1[C@@H](CO)[C@@H](c2ccccc2)C12CN(Cc1cc(F)ccc1F)C2 | -30 | 14
Cc1ccc(S(=O)(=O)N(C)C[C@H]2OCCCC[C@H](C)Oc3ccc(NC(=O)C4CCCCC4)cc3C(=O)N([C@@H](C)CO)C[C@H]2C)cc1 | -89* | 4
C[C@@H]1CN([C@@H](C)CO)C(=O)c2ccccc2-c2ccccc2CO[C@H]1CN(C)C(=O)Nc1ccc2c(c1)OCO2 | -16 | -5
Cc1ccc(-c2ccc([C@H]3[C@@H](CO)N4CCCCN(C(=O)Nc5cccc(F)c5)C[C@H]34)cc2)cc1 | -27 | -96*
C[C@@H]1CN([C@H](C)CO)C(=O)c2cc(NC(=O)Nc3ccccc3)ccc2O[C@@H](C)CCCCO[C@@H]1CN(C)Cc1ccc(Cl)c(Cl)c1 | -85* | 10
COc1ccc(S(=O)(=O)N(C)C[C@H]2OCCCC[C@H](C)Oc3ccc(NS(=O)(=O)c4cccs4)cc3C(=O)N([C@@H](C)CO)C[C@@H]2C)cc1 | -71 | 5
COc1ccc(S(=O)(=O)N(C)C[C@@H]2Oc3ccc(NC(=O)Cc4cn(C)c5ccccc45)cc3C(=O)N([C@H](C)CO)C[C@@H]2C)cc1 | -85* | -6
C[C@H]1CCCCO[C@H](CN(C)CC2CCCCC2)[C@@H](C)CN([C@@H](C)CO)C(=O)c2cc(NC(=O)Nc3ccccc3)ccc2O1 | -73 | 5
COc1ccc(CNC(=O)C[C@@H]2C=C[C@@H](NC(=O)Nc3ccc4c(c3)OCO4)[C@@H](CO)O2)cc1 | 7 | 21
O=C(NCC[C@H]1CC[C@H](NC(=O)C2CCCCC2)[C@H](CO)O1)c1ccc(F)cc1 | -1 | x
COc1ccccc1NC(=O)N(C)C[C@@H]1OCc2ccccc2-c2ccccc2C(=O)N([C@H](C)CO)C[C@H]1C | 38 | -6
SMILES | Pf Dd2 inh | C diff growth
COCC1=C([C@H](O)c2ccccc2)[C@H](CO)[C@@H]2C(=O)N(C)C(=O)[C@@H]2C1 | x | -1
C[C@H](NC(=O)C[C@@H]1C[C@H]2c3cc(NS(C)(=O)=O)ccc3O[C@H]2[C@H](CO)O1)c1ccccc1 | -9 | -3
C[C@H](CO)N1C[C@H](C)[C@@H](CN(C)Cc2ccc(C(=O)Nc3ccccc3N)cc2)Oc2ccc(NC(=O)Nc3ccc(F)cc3)cc2CC1=O | -77 | 3
C/C=C/c1ccc([C@H]2[C@@H](CO)N(C(=O)CC)[C@@H]2CNCC2CCCC2)cc1 | -71 | 0
C[C@@H]1CN([C@@H](C)CO)C(=O)c2ccccc2-c2ccccc2CO[C@@H]1CN(C)C(=O)Nc1cccc(F)c1 | -17 | x
C[C@H]1CN([C@@H](C)CO)C(=O)c2cccc(NC(=O)Nc3ccc(F)cc3)c2O[C@@H]1CN(C)Cc1ccc(C(=O)Nc2ccccc2N)cc1 | -83* | 0
Cc1noc(C)c1NC(=O)N(C)C[C@H]1Oc2ccc(NC(=O)Nc3ccc4c(c3)OCO4)cc2CC(=O)N([C@H](C)CO)C[C@H]1C | -10 | -2
O=C(CN1CCOCC1)NCC[C@H]1CC[C@H](NC(=O)c2ccc3c(c2)OCO3)[C@H](CO)O1 | -9 | x
COc1ccc2c3c([nH]c2c1)[C@H](CO)N(C(C)=O)CC31CN(C(=O)Nc2c(C)noc2C)C1 | -2 | -1
C[C@@H]1CN([C@@H](C)CO)C(=O)c2cc(C#C[C@@H](C)O)cnc2O[C@@H]1CN(C)C(=O)Cc1ccncc1 | 39 | -4
C[C@H]1CN([C@@H](C)CO)C(=O)c2ccccc2-c2ccccc2CO[C@@H]1CN(C)C(=O)Nc1ccc(-c2ccccc2)cc1 | -86* | -15
CCCNC(=O)N1[C@H](C#N)[C@H](c2ccc(-c3cccc(OC)c3)cc2)[C@H]1CO | -85* | 12
C[C@H](CO)N1C[C@H](C)[C@H](CN(C)C(=O)C2CC2)Oc2ncc(C#Cc3cccc(F)c3)cc2C1=O | -18 | 3
COc1ccc(C#Cc2ccc3c(c2)O[C@H](CN(C)C(=O)Nc2cccc(OC)c2)[C@H](C)CN([C@H](C)CO)S3(=O)=O)cc1 | -78 | x
N#C[C@@H]1[C@H](c2ccc(-c3cccc(F)c3)cc2)[C@@H](CO)N1C(=O)NC1CCCC1 | -87* | 11
CO[C@@H]1CN(C)C(=O)c2ccc(NC(=O)Nc3ccc(C(F)(F)F)cc3)cc2OC[C@@H](C)NC[C@@H]1C | -83* | 22
COc1ccc(NC(=O)Nc2ccc3c(c2)CC(=O)N([C@H](C)CO)C[C@@H](C)[C@@H](CN(C)Cc2ccc(C(=O)Nc4ccccc4N)cc2)O3)cc1 | -68 | 5
COC(=O)C[C@H]1CC[C@@H]2[C@H](COc3ccc(NC(=O)c4cc(C)on4)cc3C(=O)N2C)O1 | -4 | 2
COc1ccc2c3c([nH]c2c1)[C@H](CO)N(S(=O)(=O)c1ccc(C)cc1)CC31CN(C(=O)Cc2cccnc2)C1 | -77 | 1
